Results filed as inconclusive are left out. The source made the active and inactive calls. Rule for the calls, unless noted: active = hit-call score of the fitted dose curve at least 0.9, where 1 is the maximum; inactive = score below 0.9.
Legend:
[1] = ACEA_ER_80hr: ACEA Biosciences xCELLigence Real-Time Cell Analysis on Estrogen Receptor Agonism for Proliferation (AID 2282667; active = hit-call score of the fitted dose curve at least 0.9, where 1 is the maximum); settings: T47D proliferation, impedance (xCELLigence), 80 h
Method in brief: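 T-47D cells monitored by electrical impedance (xCELLigence) with compound present throughout; 80 h timepoint, positive-direction fitting versus DMSO. Eight-point 1:4 dilutions from 100 uM final, duplicate plates.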

[2] = ATG_CRE_CIS: Attagene CIS-FACTORIAL HepG2 Assay for human cAMP Responsive Element (CRE) binding protein 3 (AID 2282926); settings: HepG2 CRE cis-reporter, Attagene multiplexed mRNA; actives raise or lower the signal
Method in brief: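 HepG2 cells transiently transfected with cis-element-driven multiple reporter transcription units; CRE reporter mRNA measured 24 h after dosing by RT-PCR, 6-FAM labelling, HpaI digestion and capillary electrophoresis. Bidirectional fit versus DMSO baseline.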

[3] = molecular target: CCAAT/enhancer-binding protein beta (Homo sapiens) (UniProt P17676); test: ATG_C_EBP_CIS: Attagene CIS-FACTORIAL HepG2 Assay for human CCAAT/Enhancer Binding Protein (C/EBP) beta (AID 2282927); settings: HepG2 Attagene cis-factorial transcription factor reporter; actives raise or lower the signal
CCAAT/enhancer-binding protein beta (Homo sapiens), sequence (P17676 whole entry, looked up): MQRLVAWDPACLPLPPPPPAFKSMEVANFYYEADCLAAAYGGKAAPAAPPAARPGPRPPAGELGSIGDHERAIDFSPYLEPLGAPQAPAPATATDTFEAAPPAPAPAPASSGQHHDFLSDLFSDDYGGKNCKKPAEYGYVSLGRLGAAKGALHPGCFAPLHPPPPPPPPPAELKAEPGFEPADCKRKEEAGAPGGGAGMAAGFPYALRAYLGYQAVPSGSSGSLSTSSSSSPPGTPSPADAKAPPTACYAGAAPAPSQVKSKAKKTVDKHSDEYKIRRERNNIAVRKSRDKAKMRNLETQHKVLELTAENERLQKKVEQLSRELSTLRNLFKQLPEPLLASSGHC
Method in brief: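 RT-PCR/capillary electrophoresis fluorescence of reporter mRNA, 24 h post-dose, in HepG2 cells carrying transfected cis-promoter reporter units. Bidirectional curve fitting against DMSO baseline captures gain or loss of signal.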

[4] = ATG_CMV_CIS: Attagene CIS-FACTORIAL HepG2 Assay for human CMV (Internal Marker) (AID 2282928); settings: HepG2 CMV promoter reporter, transcription factor profiling; actives raise or lower the signal;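 note: endpoint acts as a background internal control marker rather than a target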
Method in brief: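 After transient transfection of HepG2 with reporter transcription units driven by cis-regulatory promoters, cells receive test chemical for 24 h. Labeled reporter amplicons, digested with HpaI, are sized and quantified by capillary electrophoresis against DMSO.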

[5] = molecular target: Aryl hydrocarbon receptor (Homo sapiens) (UniProt P35869); test: ATG_Ahr_CIS: Attagene CIS-FACTORIAL HepG2 Assay for human Aryl Hydrocarbon Receptor (Ahr) (AID 2282930); settings: HepG2 AhR cis-factorial reporter transcription; actives raise or lower the signal
Aryl hydrocarbon receptor (Homo sapiens), sequence (P35869 whole entry, looked up): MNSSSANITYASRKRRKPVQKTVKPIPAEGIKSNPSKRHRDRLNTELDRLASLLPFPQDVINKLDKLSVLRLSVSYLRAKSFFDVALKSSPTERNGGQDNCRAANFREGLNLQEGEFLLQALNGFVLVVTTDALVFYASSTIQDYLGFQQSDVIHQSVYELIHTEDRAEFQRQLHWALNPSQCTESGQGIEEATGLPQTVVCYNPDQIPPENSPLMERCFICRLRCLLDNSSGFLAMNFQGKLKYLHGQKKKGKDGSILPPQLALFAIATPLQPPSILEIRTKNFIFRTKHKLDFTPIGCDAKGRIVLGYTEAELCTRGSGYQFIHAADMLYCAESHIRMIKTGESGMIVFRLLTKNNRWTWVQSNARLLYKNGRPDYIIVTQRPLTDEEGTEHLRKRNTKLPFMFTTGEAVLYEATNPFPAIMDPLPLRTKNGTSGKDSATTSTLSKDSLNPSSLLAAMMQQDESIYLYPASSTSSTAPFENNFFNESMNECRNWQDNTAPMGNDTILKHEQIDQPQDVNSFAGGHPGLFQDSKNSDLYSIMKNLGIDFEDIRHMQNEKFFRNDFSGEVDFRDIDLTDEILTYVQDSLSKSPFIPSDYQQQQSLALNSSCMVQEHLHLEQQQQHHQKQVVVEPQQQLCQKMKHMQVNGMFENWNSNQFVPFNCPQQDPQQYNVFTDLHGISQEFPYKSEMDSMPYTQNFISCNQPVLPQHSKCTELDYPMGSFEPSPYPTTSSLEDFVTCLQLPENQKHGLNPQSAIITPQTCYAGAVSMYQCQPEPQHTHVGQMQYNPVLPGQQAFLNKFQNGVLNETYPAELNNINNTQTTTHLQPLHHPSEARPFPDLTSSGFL
Method in brief: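 HepG2 cells transiently transfected with cis-element-driven multiplexed reporter transcription units; endogenous transcription factor activity measured as reporter mRNA 24 h after dosing. RT-PCR, 6-FAM labelling, HpaI digestion, capillary electrophoresis; bidirectional fitting versus DMSO baseline.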

[6] = ATG_AP_1_CIS: Attagene CIS-FACTORIAL HepG2 Assay for human Activator Protein 1 (AP-1) (AID 2282931); settings: HepG2 Attagene cis-factorial AP-1 reporter mRNA; actives raise or lower the signal
Method in brief: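 Reporter transcripts were measured 24 h after dosing by RT-PCR and capillary electrophoresis of fluorescent fragments. Cells: HepG2 carrying transfected cis-regulated reporter constructs reading endogenous factor activity. Gain or loss fitted against DMSO.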

[7] = ATG_AP_2_CIS: Attagene CIS-FACTORIAL HepG2 Assay for human Activator Protein 2 (AP-2) (AID 2282932); settings: HepG2 AP-2 cis-reporter, Attagene transcription factor profiling; actives raise or lower the signal
Method in brief: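 HepG2 cells were transiently transfected with multiple cis-promoter reporter transcription units and dosed for 24 h. Reporter mRNA was measured by RT-PCR with capillary electrophoresis fluorescence; bidirectional fits relative to DMSO baseline.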

[8] = ATG_BRE_CIS: Attagene CIS-FACTORIAL HepG2 Assay for human Bone Morphogenetic Protein (BMP) Response Element (BRE) (AID 2282933); settings: HepG2 BMP response element reporter, Attagene transcription factor profiling; actives raise or lower the signal
Method in brief: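 Transient MRTU transfection of human HepG2 liver cells; 24 h compound treatment; total RNA isolated, reverse-transcribed, PCR-amplified, 6-FAM labelled, HpaI-cut, capillary electrophoresis. DMSO = negative control/baseline, bidirectional fit.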

[9] = molecular target: Retinoic acid receptor alpha (Homo sapiens) (UniProt P10276); test: ATG_DR5_RAR_CIS: Attagene CIS-FACTORIAL HepG2 Assay for human Retinoic Acid Receptor Alpha (RARE), DR5 submotif (AID 2282934); settings: HepG2 Attagene cis-factorial RARE DR5 reporter, mRNA; actives raise or lower the signal;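 for AC50: reporter responds to endogenous RAR alpha beta and gamma in HepG2 not RARA alone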
Retinoic acid receptor alpha (Homo sapiens), sequence (P10276 whole entry, looked up): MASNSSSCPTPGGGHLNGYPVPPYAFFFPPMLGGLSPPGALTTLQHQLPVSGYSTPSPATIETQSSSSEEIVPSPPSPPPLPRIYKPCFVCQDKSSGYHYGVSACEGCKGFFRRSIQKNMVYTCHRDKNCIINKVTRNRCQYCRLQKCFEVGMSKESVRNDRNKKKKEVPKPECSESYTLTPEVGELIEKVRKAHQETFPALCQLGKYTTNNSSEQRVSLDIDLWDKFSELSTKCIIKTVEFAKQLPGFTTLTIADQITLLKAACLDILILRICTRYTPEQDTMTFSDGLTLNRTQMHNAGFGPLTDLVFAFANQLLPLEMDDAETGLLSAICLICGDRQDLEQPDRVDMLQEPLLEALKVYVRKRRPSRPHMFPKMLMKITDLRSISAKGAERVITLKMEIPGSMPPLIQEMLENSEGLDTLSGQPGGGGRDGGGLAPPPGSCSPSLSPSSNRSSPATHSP
Method in brief: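 HepG2 cells transiently transfected with multiplexed reporter units under cis (DR5 RARE) promoters, so endogenous transcription factor activity is measured. After 24 h compound exposure, reporter mRNA is quantified by RT-PCR with fluorescent labelling and capillary electrophoresis; bidirectional fitting versus DMSO.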

[10] = molecular target: Transcription factor E2F1 (Homo sapiens) (UniProt Q01094); test: ATG_E2F_CIS: Attagene CIS-FACTORIAL HepG2 Assay for human E2F Transcription Factor 1 (AID 2282935); settings: HepG2 Attagene cis-reporter, E2F reporter RNA transcripts; actives raise or lower the signal
Transcription factor E2F1 (Homo sapiens), sequence (Q01094 whole entry, looked up): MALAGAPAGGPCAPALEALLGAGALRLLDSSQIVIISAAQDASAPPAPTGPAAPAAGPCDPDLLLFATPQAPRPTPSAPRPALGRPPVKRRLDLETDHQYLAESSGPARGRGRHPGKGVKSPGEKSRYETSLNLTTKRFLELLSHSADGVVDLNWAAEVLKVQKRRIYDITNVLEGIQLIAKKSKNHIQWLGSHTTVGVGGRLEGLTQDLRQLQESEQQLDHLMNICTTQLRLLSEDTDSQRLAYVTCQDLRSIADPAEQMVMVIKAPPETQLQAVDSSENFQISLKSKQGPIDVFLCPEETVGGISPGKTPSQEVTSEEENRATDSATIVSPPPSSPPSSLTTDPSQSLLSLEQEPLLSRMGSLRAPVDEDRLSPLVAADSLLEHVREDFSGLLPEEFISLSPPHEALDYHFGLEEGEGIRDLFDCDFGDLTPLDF
Method in brief: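 HepG2 cells transiently transfected with multiplexed cis-element reporter units, dosed for 24 h. Reporter mRNA measured by RT-PCR, 6-FAM primer-extension labeling, HpaI digestion and capillary electrophoresis; bidirectional fit versus DMSO baseline.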

[11] = ATG_E_Box_CIS: Attagene CIS-FACTORIAL HepG2 Assay for human Enhancer Box (E-box) (AID 2282936); settings: HepG2 E-box cis-reporter transcription, actives raise or lower the signal
Method in brief: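 HepG2 cells transiently transfected with multiplexed cis-element reporter units sensing endogenous transcription factor activity; 24 h compound exposure. Reporter mRNA measured by RT-PCR, 6-FAM primer extension, HpaI digestion and capillary electrophoresis; bidirectional fit versus DMSO.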

[12] = ATG_M_61_CIS: Attagene CIS-FACTORIAL HepG2 Assay for M61 Transcription Factor (Internal Marker) (AID 2282937); settings: HepG2 Attagene CIS-FACTORIAL M61 internal marker reporter; actives raise or lower the signal
Method in brief: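 Readout: fluorescent reporter mRNA fragments resolved by capillary electrophoresis after RT-PCR. Transiently transfected human HepG2 cells carried MRTU constructs reporting endogenous TF activity; 24 h chemical exposure; gain or loss of signal fitted relative to DMSO.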

[13] = ATG_EGR_CIS: Attagene CIS-FACTORIAL HepG2 Assay for human Early Growth Response 1 (EGR1) (AID 2282938); settings: HepG2 Attagene CIS-FACTORIAL EGR reporter mRNA; actives raise or lower the signal
Method in brief: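 Read-out: fluorescent reporter-mRNA fragments resolved by capillary electrophoresis after RT-PCR, 24 h post-dose in transiently transfected HepG2. Endogenous transcription-factor activity reported via cis-element-regulated reporter units; gain or loss fitted relative to DMSO.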

[14] = ATG_M_19_CIS: Attagene CIS-FACTORIAL HepG2 Assay for M19 Transcription Factor (Internal Marker) (AID 2282939); settings: HepG2 Attagene CIS-FACTORIAL M19 internal marker reporter; actives raise or lower the signal
Method in brief: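 Transfect HepG2 with MRTU reporter library → dose chemical, 24 h → isolate total RNA, reverse-transcribe with oligo(dT) → PCR, 6-FAM label, HpaI cut (2 h, 37 C) → capillary electrophoresis. Bidirectional fit vs DMSO.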

[15] = ATG_ERE_CIS: Attagene CIS-FACTORIAL HepG2 Assay for Estrogen Response Element (ERE) (AID 2282940); settings: HepG2 ERE cis-reporter, Attagene RNA transcript; actives raise or lower the signal
Method in brief: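 Transient MRTU transfection of human HepG2; cis-element promoters; 24 h dosing; total RNA → RT (oligo dT) → PCR → 6-FAM primer extension → HpaI digest → CE fluorescence. Bidirectional fit, DMSO baseline.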

[16] = molecular target: Hepatocyte nuclear factor 3-beta (Homo sapiens) (UniProt Q9Y261); test: ATG_FoxA2_CIS: Attagene CIS-FACTORIAL HepG2 Assay for human Forkhead box A2 (FOXA2) (AID 2282942); settings: HepG2 cis-reporter transcription factor activity, 24 h; actives raise or lower the signal
Hepatocyte nuclear factor 3-beta (Homo sapiens), sequence (Q9Y261 whole entry, looked up): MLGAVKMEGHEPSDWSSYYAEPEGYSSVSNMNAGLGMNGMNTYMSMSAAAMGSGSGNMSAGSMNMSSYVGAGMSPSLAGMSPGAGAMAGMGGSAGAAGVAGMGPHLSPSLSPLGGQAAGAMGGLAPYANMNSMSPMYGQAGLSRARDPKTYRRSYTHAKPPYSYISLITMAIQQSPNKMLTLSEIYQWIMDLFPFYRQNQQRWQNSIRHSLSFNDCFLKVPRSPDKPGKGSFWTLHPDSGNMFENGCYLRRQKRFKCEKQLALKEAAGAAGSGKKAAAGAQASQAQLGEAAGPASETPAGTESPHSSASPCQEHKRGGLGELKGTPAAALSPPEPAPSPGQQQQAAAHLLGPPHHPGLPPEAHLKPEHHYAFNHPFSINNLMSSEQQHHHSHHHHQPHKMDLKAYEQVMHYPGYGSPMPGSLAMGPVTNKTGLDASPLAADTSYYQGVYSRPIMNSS
Method in brief: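 Readout: fluorescent reporter transcripts resolved by capillary electrophoresis after RT-PCR. Transiently transfected HepG2, 24 h compound exposure, endogenous TF activity at cis promoter elements. Gain or loss of signal fitted relative to DMSO.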

[17] = ATG_FoxO_CIS: Attagene CIS-FACTORIAL HepG2 Assay for human Forkhead box O (FoxO) (AID 2282943); settings: HepG2 Attagene cis-reporter, FoxO element, mRNA; actives raise or lower the signal
Method in brief: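 HepG2 cells transiently transfected with cis-promoter-driven multiple reporter transcription units; 24 h after chemical dosing, reporter mRNA quantified by RT-PCR, fluorescent primer extension, HpaI digestion and capillary electrophoresis. Bidirectional fitting versus DMSO baseline.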

[18] = ATG_Ets_CIS: Attagene CIS-FACTORIAL HepG2 Assay for human Erythroblast Transformation Specific (ETS) (AID 2282941); settings: HepG2 ETS cis-reporter transcription, actives raise or lower the signal
Method in brief: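 Human HepG2 hepatoma cells were transiently transfected with promoter-driven reporter constructs and treated for 24 hours. Reporter transcripts were quantified by RT-PCR with fluorescent primer extension; bidirectional curve fitting used DMSO as reference.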

[19] = ATG_GATA_CIS: Attagene CIS-FACTORIAL HepG2 Assay for human GATA Binding Protein (AID 2282944); settings: HepG2 GATA cis-element reporter, Attagene multiplex mRNA; actives raise or lower the signal
Method in brief: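 Transient MRTU transfection, HepG2, 24 h compound exposure. Total RNA → oligo(dT) RT → PCR → 6-FAM primer extension → HpaI cut → CE. Bidirectional fit vs DMSO.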

Measured: AC50

CCC(C)C(=O)OC (stereo not drawn)
active: [1] 0.0271 µM
not listed: [18] | [19]
inactive: all other assays above

C=Cc1cccc(C)c1
active: [6] 31.9 µM
not listed: [7] | [10]
inactive: all other assays above

CC1CCC(=O)C1=O (stereo not drawn)
not listed: [9] | [19]
inactive: all other assays above

CC1(C)CC(O)CC(C)(C)N1[O]
active: [4] 26.2 µM | [6] 26.6 µM
inactive: all other assays above

Clc1cc(Cl)c(Cl)c(Cl)c1Cl
active: [4] 50.7 µM
not listed: [5] | [7] | [8] | [17]
inactive: all other assays above

C=C1C[C@H]2[C@@H]3C=C(C)C4=CC(=O)CC[C@]4(C)[C@H]3CC[C@]2(C)[C@@]1(OC(C)=O)C(C)=O
active: [1] 0.00363 µM | [11] 97.6 µM | [13] 52.3 µM | [19] 93.6 µM
not listed: [6] | [7] | [17]
inactive: all other assays above

O=C1CCCCCCCCCCC1
not listed: [10]
inactive: all other assays above

[Cl][Eu]([Cl])[Cl]
active: [15] 51.6 µM
not listed: [7] | [18]
inactive: all other assays above

O=C1CCCCC1C1CCCCC1 (stereo not drawn)
not listed: [6]
inactive: all other assays above

CCC[Si](OC)(OC)OC
not listed: [5]
inactive: all other assays above

Cc1ccc([N+](=O)[O-])cc1N
not listed: [5] | [9] | [12]
inactive: all other assays above

CC=C(C)C(C)=O
active: [9] 43 µM
not listed: [6] | [11] | [18]
inactive: all other assays above

Cn1cccc1
not listed: [5] | [6] | [17]
inactive: all other assays above

O=C(Cl)c1c(Cl)c(Cl)c(C(=O)Cl)c(Cl)c1Cl
not listed: [6] | [12]
inactive: all other assays above

Cc1ccc2c(c1)CCCN2
not listed: [5]
inactive: all other assays above

CCCCCCC=O
active: [1] 10.9 µM | [15] 26.7 µM
not listed: [9]
inactive: all other assays above

CC/C=C\C/C=C\C/C=C\CCCCCCCC(=O)OC
active: [5] 47.6 µM | [6] 70.6 µM | [7] 100 µM | [8] 167 µM | [9] 100 µM | [11] 134 µM | [15] 38.9 µM | [17] 158 µM
inactive: all other assays above

CC(C)COC(=O)CC(C(=O)OCC(C)C)S(=O)(=O)O (stereo not drawn)
not listed: [8] | [10]
inactive: all other assays above

CCN1CN(CC)CN(CC)C1
active: [2] 162 µM | [3] 175 µM | [4] 140 µM
not listed: [5] | [10] | [11] | [18] | [19]
inactive: all other assays above

From PubChem BioAssay (EPA / NIEHS)
